The subject of the test is iBMDM (immortalised mouse bone-marrow-derived macrophages), LPS-stimulated. The test is described as follows: mitochondrial superoxide (MitoSOX fluorescence) fold increase over unstimulated control; higher = more LPS-induced mitochondrial ROS (less inhibition). The following applies: inhibitor concentration: 500 nM, LPS: 100 ng/ml. In outline:
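Immortalised mouse bone-marrow-derived macrophages in black 96-well plates were kept in phenol-red-free 1% FCS/DMEM for 20 h, pretreated 30 min with kinase inhibitors (500 nM), loaded with 1 μM MitoSox for 10 min and then given LPS (100 ng/ml). Fluorescence at excitation/emission 510/580 nm was read on a ClarioStar plate reader every 60 min for 4 h, with wells in triplicate. Mitochondrial superoxide is given as fold induction over untreated macrophages, averaged across replicates.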

Structures can show the parent of a compound that is named as a salt. ± gives the standard deviation of the averaged measurements.

As for `N#Cc1ccc2[nH]c(O)c(-c3ccc(CN4CCOCC4)cn3)c2c1`, the mitochondrial superoxide (time after LPS: 1 h) turned out to be 1.08 ± 0.043, the mitochondrial superoxide (time after LPS: 2 h) was 1.24 ± 0.097 and the mitochondrial superoxide (time after LPS: 4 h) was 1.38 ± 0.045.
The matching figures for `C[S+]([O-])c1ccc(-c2nc(-c3ccc(F)cc3)c(-c3ccncc3)[nH]2)cc1` (stereo not drawn): 1.39 ± 0.14, 1.5 ± 0.16 and 1.6 ± 0.18.
In the case of `O=C(NOCC(O)CO)c1cc(Br)c(F)c(F)c1Nc1ccc(I)cc1F` (stereo not drawn), the mitochondrial superoxide reads like this: (time after LPS: 1 h) 1.31 ± 0.033; (time after LPS: 2 h) 1.3 ± 0.054; (time after LPS: 4 h) 1.34 ± 0.065.
Regarding `C[C@@H](Oc1cc(-n2cnc3ccc(CN4CCN(C)CC4)cc32)sc1C(N)=O)c1ccccc1C(F)(F)F`, the mitochondrial superoxide (time after LPS: 1 h) was found to be 1.12 ± 0.059, the mitochondrial superoxide (time after LPS: 2 h) amounted to 1.22 ± 0.025 and the mitochondrial superoxide (time after LPS: 4 h) is 1.35 ± 0.048.
For `Cc1ccc(-c2nn(C(C)(C)C)c3ncnc(N)c23)cc1`, in that order: 1.18 ± 0.043, 1.22 ± 0.055 and 1.34 ± 0.046.
Take `N#CC(=C(/N)Sc1ccccc1N)/C(C#N)=C(\N)Sc1ccccc1N`: the mitochondrial superoxide is, setting by setting: (time after LPS: 1 h) 1.36 ± 0.043; (time after LPS: 2 h) 1.4 ± 0.048; (time after LPS: 4 h) 1.45 ± 0.047.
The matching figures for `CCC(=O)Nc1cccc(Oc2nc(Nc3ccc(N4CCN(C)CC4)cc3OC)ncc2Cl)c1`: 1.39 ± 0.084, 1.51 ± 0.091 and 1.79 ± 0.061.
The matching figures for `Cc1cc(Nc2cc(N3CCN(C)CC3)nc(Sc3ccc(NC(=O)C4CC4)cc3)n2)n[nH]1` [VX-680 (Tozasertib, MK-0457)]: 1.55 ± 0.069, 1.64 ± 0.051 and 1.73 ± 0.033.
Take `CNC(=O)c1ccccc1Nc1nc(Nc2ccc(N3CCOCC3)cc2OC)ncc1Cl`: the mitochondrial superoxide was 1.12 ± 0.084 (time after LPS: 1 h), 1.11 ± 0.056 (time after LPS: 2 h) and 1.23 ± 0.081 (time after LPS: 4 h).
For `Cc1ccc(NC(=O)c2cccc(C(C)(C)C#N)c2)cc1Nc1ccc2ncn(C)c(=O)c2c1`, the mitochondrial superoxide came to 1.07 ± 0.05 (time after LPS: 1 h), 1.14 ± 0.084 (time after LPS: 2 h) and 1.349 ± 0.011 (time after LPS: 4 h).
As to `CS(=O)(=O)N1CCN(Cc2cc3nc(-c4cccc5[nH]ncc45)nc(N4CCOCC4)c3s2)CC1`, the mitochondrial superoxide is, setting by setting: (time after LPS: 1 h) 1.28 ± 0.025; (time after LPS: 2 h) 1.42 ± 0.027; (time after LPS: 4 h) 1.6 ± 0.041.
As for `O=C(NCc1ccccc1)c1csc(Nc2ccncn2)n1` [Thiazovivin], the mitochondrial superoxide (time after LPS: 1 h) came out at 1.11 ± 0.012, the mitochondrial superoxide (time after LPS: 2 h) was determined as 1.2 ± 0.078 and the mitochondrial superoxide (time after LPS: 4 h) was 1.29 ± 0.11.
Regarding `CN(C)C1CCN(C(=O)c2ccc(NC(=O)Nc3ccc(-c4nc(N5CCOCC5)nc(N5CCOCC5)n4)cc3)cc2)CC1`, the mitochondrial superoxide is, setting by setting: (time after LPS: 1 h) 1.1 ± 0.061; (time after LPS: 2 h) 1.29 ± 0.014; (time after LPS: 4 h) 1.58 ± 0.095.
For `Nc1nc(N)c2nc(-c3cccc(O)c3)c(-c3cccc(O)c3)nc2n1`, in that order: 1.18 ± 0.049, 1.23 ± 0.1 and 1.4 ± 0.12.
Take `O=C1C(c2c(O)[nH]c3ccccc23)=Nc2ccccc21` [Indirubin]: the mitochondrial superoxide by setting is: (time after LPS: 1 h) 1.22 ± 0.026; (time after LPS: 2 h) 1.34 ± 0.073; (time after LPS: 4 h) 1.42 ± 0.048.
Consider `CN1CCC(CNc2ccc3ncc(-c4cccc(OC(F)(F)F)c4)n3n2)CC1` [SGI-1776 free base], for which the mitochondrial superoxide amounted to 1.13 ± 0.048 (time after LPS: 1 h), 1.22 ± 0.052 (time after LPS: 2 h) and 1.33 ± 0.071 (time after LPS: 4 h).
The matching figures for `O=C(NCCCNc1nc(Nc2cccc(NC(=O)N3CCCC3)c2)ncc1I)c1cccs1`: 1.14 ± 0.041, 1.18 ± 0.036 and 1.13 ± 0.051.
The compound `COc1cc(CCc2cc(NC(=O)c3ccc(N4CC(C)NC(C)C4)cc3)n[nH]2)cc(OC)c1` (stereo not drawn) yielded a mitochondrial superoxide (time after LPS: 1 h) of 1.26 ± 0.04, a mitochondrial superoxide (time after LPS: 2 h) of 1.42 ± 0.032 and a mitochondrial superoxide (time after LPS: 4 h) of 1.53 ± 0.092.
For `O=C1NC(=O)/C(=C/c2ccc3c(c2)OC(F)(F)O3)S1`, in that order: 1.26 ± 0.032, 1.4 ± 0.033 and 1.51 ± 0.068.
The matching figures for `CN(C)Cc1cccc(N=C(c2ccccc2)c2c(O)[nH]c3cc(C(N)=O)ccc23)c1`: 1.15 ± 0.031, 1.15 ± 0.052 and 1.26 ± 0.07.
The matching figures for `S=C(NCc1ccc2c(c1)OCO2)N1CCN(c2ncnc3c2oc2ccccc23)CC1` [Amuvatinib (MP-470)]: 1.18 ± 0.12, 1.21 ± 0.076 and 1.15 ± 0.063.
With `Cc1cnc(-c2cnc(NCCNc3ccc(C#N)cn3)nc2-c2ccc(Cl)cc2Cl)[nH]1`, the mitochondrial superoxide (time after LPS: 1 h) stood at 1.14 ± 0.048, the mitochondrial superoxide (time after LPS: 2 h) was determined as 1.09 ± 0.041 and the mitochondrial superoxide (time after LPS: 4 h) is 1.25 ± 0.027.
For `Cc1ccc(Nc2nccc(N(C)c3ccc4c(C)n(C)nc4c3)n2)cc1S(N)(=O)=O`, in that order: 1.46 ± 0.059, 1.563 ± 0.0056 and 1.65 ± 0.11.
For `Cc1[nH]c(/C=C2\C(=O)Nc3ccc(S(=O)(=O)N(C)c4cccc(Cl)c4)cc32)c(C)c1C(=O)N1CCN(C)CC1`, in that order: 1.33 ± 0.11, 1.4 ± 0.15 and 1.67 ± 0.27.
For `Cn1cc(-c2[nH]c3cc(NC(=O)[C@H](N)C4CCCCC4)cc4c3c2C=NNC4=O)cn1`, in that order: 1.15 ± 0.062, 1.15 ± 0.043 and 1.27 ± 0.029.
As to `O=S(=O)(c1cccc2cnccc12)N1CCCNCC1` [Fasudil (HA-1077) HCl], the mitochondrial superoxide runs as follows: (time after LPS: 1 h) 1.03 ± 0.023; (time after LPS: 2 h) 1.12 ± 0.041; (time after LPS: 4 h) 1.31 ± 0.029.
In the case of `NC1(C(=O)N[C@@H](CCO)c2ccc(Cl)cc2)CCN(c2ncnc3[nH]ccc23)CC1`, the mitochondrial superoxide amounted to 1.38 ± 0.024 (time after LPS: 1 h), 1.54 ± 0.046 (time after LPS: 2 h) and 1.61 ± 0.029 (time after LPS: 4 h).
For `OCCn1cc(-c2cnc3nnn(Cc4ccc5ncccc5c4)c3n2)cn1`, in that order: 1.37 ± 0.059, 1.41 ± 0.018 and 1.498 ± 0.0039.
The matching figures for `Nc1nccc(Oc2ccc(NC(=O)c3c[nH]cc(-c4ccc(F)cc4)c3=O)cc2F)c1Cl`: 1.21 ± 0.032, 1.22 ± 0.043 and 1.37 ± 0.11.
The matching figures for `COc1ccc(F)c(F)c1C(=O)c1cnc(NC2CCN(S(C)(=O)=O)CC2)nc1N`: 1.28 ± 0.081, 1.57 ± 0.13 and 1.8 ± 0.14.
On to `CC(C)NC[C@@H](C(=O)N1CCN(c2ncnc3c2[C@H](C)C[C@H]3O)CC1)c1ccc(Cl)cc1`, for which the mitochondrial superoxide worked out at 1.25 ± 0.045 (time after LPS: 1 h), 1.49 ± 0.11 (time after LPS: 2 h) and 1.7 ± 0.094 (time after LPS: 4 h).

(Values after the supplement of paper PMC7393113.)
